Several values for one entry are separate records, joined by “and”; a condition that tells them apart may be missing. Equal entries are not always repeated. For some of these results: Entries with a potency or affinity are not part of this list.
What was measured:
Set-up in all cases: scale not given: direction of the effect not stated beside the values
[1] = biological target: Protein translocase subunit SecA (Escherichia coli (strain K12)) (UniProt P10408); assay: Assay to Identify E. coli SecA ATPase Inhibitors; assay type: functional; conditions: 30 µM
[2] = biological target: T1, Ubiquitin-activating enzyme e1, putative (Leishmania donovani (strain BPK282A1)) (UniProt E9BSI1); assay: Leishmania donovani Ubiquitin Activating Enzyme (LdE1); assay type: functional; conditions: 30 µM
T1 sequence (whole entry): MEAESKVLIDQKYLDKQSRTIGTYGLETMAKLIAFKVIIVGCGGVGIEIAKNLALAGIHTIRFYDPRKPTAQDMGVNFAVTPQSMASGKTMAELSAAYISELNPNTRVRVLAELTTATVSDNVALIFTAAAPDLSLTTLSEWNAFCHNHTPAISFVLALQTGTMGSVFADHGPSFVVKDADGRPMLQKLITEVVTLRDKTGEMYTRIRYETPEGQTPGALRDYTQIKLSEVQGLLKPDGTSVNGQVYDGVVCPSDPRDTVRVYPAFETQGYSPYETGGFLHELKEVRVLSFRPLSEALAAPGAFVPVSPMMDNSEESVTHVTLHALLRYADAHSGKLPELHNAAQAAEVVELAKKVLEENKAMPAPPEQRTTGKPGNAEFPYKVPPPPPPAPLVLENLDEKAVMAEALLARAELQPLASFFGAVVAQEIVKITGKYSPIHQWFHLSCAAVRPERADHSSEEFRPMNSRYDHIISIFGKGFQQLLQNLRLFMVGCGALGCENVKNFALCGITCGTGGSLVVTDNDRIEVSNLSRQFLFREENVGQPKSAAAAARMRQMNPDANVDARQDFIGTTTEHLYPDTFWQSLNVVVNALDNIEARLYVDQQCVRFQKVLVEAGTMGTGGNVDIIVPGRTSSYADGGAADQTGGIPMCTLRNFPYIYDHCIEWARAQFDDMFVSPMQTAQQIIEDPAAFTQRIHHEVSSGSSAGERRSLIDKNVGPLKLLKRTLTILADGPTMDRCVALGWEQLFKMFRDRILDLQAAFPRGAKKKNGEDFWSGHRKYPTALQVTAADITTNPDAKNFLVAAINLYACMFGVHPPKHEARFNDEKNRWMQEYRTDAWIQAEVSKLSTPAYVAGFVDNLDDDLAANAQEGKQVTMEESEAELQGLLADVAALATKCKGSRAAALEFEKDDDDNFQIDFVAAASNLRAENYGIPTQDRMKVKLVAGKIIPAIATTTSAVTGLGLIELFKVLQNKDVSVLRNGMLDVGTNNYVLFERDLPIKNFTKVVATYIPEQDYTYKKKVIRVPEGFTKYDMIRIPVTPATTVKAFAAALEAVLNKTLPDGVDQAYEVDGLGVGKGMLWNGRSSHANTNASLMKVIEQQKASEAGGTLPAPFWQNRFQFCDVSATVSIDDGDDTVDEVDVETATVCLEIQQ

[3] = biological target: AMP-activated protein kinase, AMPK (Homo sapiens) (UniProt P54646+O43741+P54619+Q9UGJ0+Q9Y478+Q13131+Q9UGI9); assay: AMP-dependent Kinase enzyme assay. An in vitro enzyme assay that detects ADP turnover that is directly proportional to AMPK activity. This uses naive AMPK that is activated during the assay with MK-8722; assay type: functional; conditions: 30 µM
[4] = biological target: Sialic acid-binding Ig-like lectin 9 (Homo sapiens) (UniProt Q9Y336); assay: Hs-Siglec9 ALPHAscreen SOP 20170721; conditions: 10 µM
Trypanosoma cruzi = assay: Trypanosoma cruzi phosphomannomutase and mannose-1-phosphate guanylyltransferase assay; assay type: functional; conditions: 10 µM
[5] = biological target: T2, Arginase-2, mitochondrial (Homo sapiens) (UniProt P78540); assay: in vitro enzyme assay to detect the production of urea directly proportional to the activity of Arginase II; assay type: functional; further: in the data most compounds retested in dose-response had high values
T2 sequence (whole entry): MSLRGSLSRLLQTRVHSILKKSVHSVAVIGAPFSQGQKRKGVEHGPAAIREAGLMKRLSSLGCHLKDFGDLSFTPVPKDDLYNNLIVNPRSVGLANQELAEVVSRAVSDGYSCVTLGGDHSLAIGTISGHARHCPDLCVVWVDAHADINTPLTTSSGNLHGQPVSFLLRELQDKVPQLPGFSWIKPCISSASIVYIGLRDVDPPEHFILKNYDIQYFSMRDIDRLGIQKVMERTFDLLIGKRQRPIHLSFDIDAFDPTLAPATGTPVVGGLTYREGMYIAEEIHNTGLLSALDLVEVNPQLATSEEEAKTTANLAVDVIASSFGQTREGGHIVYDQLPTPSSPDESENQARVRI

[6] = biological target: T3, Proteasome subunit beta (Trypanosoma cruzi) (UniProt O96673); assay: Trypanosoma cruzi proteasome chymotrypsin-like activity (TcProtChymo) assay.; further: in the data most compounds retested in dose-response had high values; assay type: functional; conditions: 9.37 µM
T3 sequence (whole entry): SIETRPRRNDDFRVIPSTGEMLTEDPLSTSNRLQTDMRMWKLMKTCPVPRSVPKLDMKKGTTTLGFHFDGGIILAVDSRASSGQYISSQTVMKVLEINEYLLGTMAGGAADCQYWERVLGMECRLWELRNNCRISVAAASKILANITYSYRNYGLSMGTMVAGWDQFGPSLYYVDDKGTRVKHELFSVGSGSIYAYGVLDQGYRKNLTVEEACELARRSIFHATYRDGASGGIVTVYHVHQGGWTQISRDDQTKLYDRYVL

Homo sapiens = organism: Homo sapiens; assay: To identify inhibition of the IFN signalling (Jak-Stat) pathway via expression of an eGFP reporter gene under the control of an IFN-stimulated response element (ISRE) containing MxA promoter.; assay type: functional; conditions: 30 µM
[7] = biological target: T4, Tyrosyl-tRNA synthetase, putative (Trypanosoma cruzi (strain CL Brener)) (UniProt Q4DSP6); assay: Trypanosoma cruzi tyrosyl tRNA synthetase (TcYRS) _High Tyrosine SOP; assay type: functional; conditions: 30 µM; further: in the data most compounds retested in dose-response had high values
T4 sequence (whole entry): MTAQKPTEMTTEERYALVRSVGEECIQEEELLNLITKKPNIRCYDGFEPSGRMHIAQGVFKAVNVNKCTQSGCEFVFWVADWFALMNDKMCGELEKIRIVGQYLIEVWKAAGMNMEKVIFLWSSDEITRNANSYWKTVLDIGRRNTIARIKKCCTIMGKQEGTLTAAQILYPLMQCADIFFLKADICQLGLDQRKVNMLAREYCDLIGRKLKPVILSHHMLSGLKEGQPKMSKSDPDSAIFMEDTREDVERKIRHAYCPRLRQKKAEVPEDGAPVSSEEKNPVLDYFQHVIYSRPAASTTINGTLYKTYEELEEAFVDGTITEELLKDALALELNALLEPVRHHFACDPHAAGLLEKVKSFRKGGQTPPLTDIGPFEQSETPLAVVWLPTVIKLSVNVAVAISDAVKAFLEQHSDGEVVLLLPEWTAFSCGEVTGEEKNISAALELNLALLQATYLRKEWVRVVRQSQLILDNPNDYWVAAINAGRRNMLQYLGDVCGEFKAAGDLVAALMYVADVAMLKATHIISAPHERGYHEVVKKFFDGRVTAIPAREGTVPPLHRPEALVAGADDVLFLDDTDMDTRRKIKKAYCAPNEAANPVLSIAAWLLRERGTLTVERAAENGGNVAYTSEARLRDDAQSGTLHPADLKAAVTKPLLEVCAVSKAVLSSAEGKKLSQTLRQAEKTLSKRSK

[8] = biological target: T4, Tyrosyl-tRNA synthetase, putative (Trypanosoma cruzi (strain CL Brener)); assay: Trypanosoma cruzi tyrosyl tRNA synthetase (TcYRS) SOP; assay type: functional; conditions: 30 µM
[9] = biological target: Chromo domain-containing protein 1 (Saccharomyces cerevisiae (strain ATCC 204508 / S288c) (Baker's yeast)) (UniProt P32657); assay: ScCHD-1 Enzyme Inhibition Assay; assay type: functional; conditions: 30 µM; further: in the data most compounds retested in dose-response had high values
N/A = assay: Trypanosoma cruzi proteasome luciferase counter-screen; assay type: functional; conditions: 9.37 µM

Chromo domain-containing protein 1 (Saccharomyces cerevisiae (strain ATCC 204508 / S288c) (Baker's yeast)), sequence (P32657 whole entry, the tested form may be a part): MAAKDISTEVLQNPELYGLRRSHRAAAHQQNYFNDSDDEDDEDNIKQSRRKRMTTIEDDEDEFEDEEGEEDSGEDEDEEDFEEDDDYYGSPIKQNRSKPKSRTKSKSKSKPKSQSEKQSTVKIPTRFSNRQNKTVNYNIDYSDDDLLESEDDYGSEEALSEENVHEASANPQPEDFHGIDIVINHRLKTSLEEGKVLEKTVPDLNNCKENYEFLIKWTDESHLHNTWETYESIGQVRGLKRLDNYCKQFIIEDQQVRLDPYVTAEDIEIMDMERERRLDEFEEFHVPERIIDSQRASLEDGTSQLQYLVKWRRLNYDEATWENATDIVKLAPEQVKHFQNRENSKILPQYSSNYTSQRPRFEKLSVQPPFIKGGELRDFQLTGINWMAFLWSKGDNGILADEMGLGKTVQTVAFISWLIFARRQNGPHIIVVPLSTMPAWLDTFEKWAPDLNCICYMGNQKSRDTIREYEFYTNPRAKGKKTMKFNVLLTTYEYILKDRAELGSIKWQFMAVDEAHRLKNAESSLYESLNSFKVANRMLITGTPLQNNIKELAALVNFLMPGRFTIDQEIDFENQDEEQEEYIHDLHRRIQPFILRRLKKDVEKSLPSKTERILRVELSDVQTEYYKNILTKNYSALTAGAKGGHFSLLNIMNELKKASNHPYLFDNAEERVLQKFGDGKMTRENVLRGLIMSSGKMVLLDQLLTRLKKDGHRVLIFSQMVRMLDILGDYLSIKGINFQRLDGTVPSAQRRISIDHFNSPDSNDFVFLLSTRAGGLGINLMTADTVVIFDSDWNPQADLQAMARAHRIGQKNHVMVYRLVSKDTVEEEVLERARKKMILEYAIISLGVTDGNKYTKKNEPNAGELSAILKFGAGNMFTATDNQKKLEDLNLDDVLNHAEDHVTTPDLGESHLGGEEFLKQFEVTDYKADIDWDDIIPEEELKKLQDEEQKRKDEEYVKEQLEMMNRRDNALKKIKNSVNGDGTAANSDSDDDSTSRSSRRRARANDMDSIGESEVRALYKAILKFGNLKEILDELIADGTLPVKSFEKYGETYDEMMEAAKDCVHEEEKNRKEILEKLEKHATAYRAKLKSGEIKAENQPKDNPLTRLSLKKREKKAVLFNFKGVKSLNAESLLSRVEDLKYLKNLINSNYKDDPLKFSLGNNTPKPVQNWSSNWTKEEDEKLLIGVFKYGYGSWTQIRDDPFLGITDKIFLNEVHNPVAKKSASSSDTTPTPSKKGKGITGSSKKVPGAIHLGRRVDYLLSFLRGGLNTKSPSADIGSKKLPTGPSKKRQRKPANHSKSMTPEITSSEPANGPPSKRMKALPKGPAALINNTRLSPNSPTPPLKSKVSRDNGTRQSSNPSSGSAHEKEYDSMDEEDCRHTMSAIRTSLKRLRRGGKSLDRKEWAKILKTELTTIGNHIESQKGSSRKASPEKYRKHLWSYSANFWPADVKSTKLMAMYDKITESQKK
Protein translocase subunit SecA (Escherichia coli (strain K12)), sequence (P10408 whole entry): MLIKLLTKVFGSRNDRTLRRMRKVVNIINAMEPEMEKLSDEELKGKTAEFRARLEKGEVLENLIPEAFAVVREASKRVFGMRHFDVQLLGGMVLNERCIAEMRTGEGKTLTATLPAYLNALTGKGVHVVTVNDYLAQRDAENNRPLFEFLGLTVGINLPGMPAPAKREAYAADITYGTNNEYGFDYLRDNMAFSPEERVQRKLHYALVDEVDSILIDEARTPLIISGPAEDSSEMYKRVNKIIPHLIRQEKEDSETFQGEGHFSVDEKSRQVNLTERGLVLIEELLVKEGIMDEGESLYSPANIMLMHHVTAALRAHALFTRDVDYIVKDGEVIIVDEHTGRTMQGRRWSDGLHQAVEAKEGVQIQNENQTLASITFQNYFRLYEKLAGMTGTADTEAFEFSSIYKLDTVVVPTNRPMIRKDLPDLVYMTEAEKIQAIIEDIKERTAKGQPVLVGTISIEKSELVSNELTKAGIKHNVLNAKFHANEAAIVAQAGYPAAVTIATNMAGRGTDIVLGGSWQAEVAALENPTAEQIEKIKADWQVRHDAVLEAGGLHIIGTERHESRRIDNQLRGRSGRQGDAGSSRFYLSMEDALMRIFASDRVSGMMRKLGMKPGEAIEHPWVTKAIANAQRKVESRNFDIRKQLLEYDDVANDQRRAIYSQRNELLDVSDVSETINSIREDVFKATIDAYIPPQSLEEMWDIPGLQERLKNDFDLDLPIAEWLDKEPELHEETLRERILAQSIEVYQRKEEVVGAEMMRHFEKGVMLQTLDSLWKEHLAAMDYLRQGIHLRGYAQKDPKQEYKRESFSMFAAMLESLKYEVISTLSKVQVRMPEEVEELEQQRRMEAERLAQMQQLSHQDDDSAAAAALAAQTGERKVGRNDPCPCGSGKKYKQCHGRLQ
Sialic acid-binding Ig-like lectin 9 (Homo sapiens), sequence (Q9Y336 whole entry): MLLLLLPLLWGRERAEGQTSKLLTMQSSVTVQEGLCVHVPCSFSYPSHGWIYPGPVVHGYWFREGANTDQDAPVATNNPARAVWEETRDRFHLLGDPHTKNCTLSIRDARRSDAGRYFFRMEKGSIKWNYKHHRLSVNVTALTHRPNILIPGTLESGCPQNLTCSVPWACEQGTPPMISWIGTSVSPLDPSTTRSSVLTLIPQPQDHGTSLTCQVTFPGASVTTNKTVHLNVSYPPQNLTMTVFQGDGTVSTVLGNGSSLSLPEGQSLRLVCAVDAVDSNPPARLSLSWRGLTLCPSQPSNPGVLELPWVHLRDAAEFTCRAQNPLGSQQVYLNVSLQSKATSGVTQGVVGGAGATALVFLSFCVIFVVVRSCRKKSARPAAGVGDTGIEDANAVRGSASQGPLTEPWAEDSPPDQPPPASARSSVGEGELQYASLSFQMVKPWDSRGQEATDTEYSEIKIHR

Structure (SMILES)	Percent Effect [1] [%]	Percent Effect [2] [%]	Percent Effect [3] [%]	Percent Effect [4] [%]	Percent Effect (Trypanosoma cruzi) [%]	Percent Effect ([5]; 33.3 µM) [%]	Percent Effect [6]	Percent Effect (Homo sapiens) [%]	Percent Effect [7] [%]	Percent Effect [8] [%]	Percent Effect [9] [%]	Percent Effect ([5]; 30 µM) [%]	Percent Effect (N/A)
CC(C)(C)C(=O)NCCc1ccn(-c2ccccc2)n1	-5.41	13.9	0.882	2.89	-0.923	4.09	8.92%	2.37	4.17	17.7	-30		
COCC1CC2(CCN(Cc3cnn(C)c3)CC2)CN1c1ncccn1 (stereo not given)	-2.97	13	0.218	12.7	7.38	-5.52	11.7%	-19	7.53	18.5	-2.6		
COc1ccc(C)cc1CSCCn1nc2ccccn2c1=O	-4.01	20.8	-1.24	-10.9	4.6	-1.47	12.7%	11.9	3.81	21.2	-22.4		
COc1cccc(S(=O)(=O)N2CCn3cnc(COCC4CC4)c3C2)c1	-2.27	2.67	2.22	0.793	0.386	-33.1	3.93%	7.62	3.12	5	-4.77		
CCOc1ncccc1NC(=O)N1CCN(c2cccc(C)c2C)CC1	-0.972	10.8	2.83	-3.7	-10.1	5.36	4.49%	15.3	3.96	13.4	1.36		
Cc1cc(C)nc(N2Cc3cnn(Cc4ccc(F)cc4)c3C2)n1	-6.24	-2.67	1.55	-0.223	-7.5	-2.6	10.6%	33.6	-6.01	-6.17	-5.39		
CCN(Cc1ccc2c(c1)OCCO2)S(=O)(=O)N(C)C(C)C	-5.7	7.79	3.89	16	5.99	0.356	3.38%	9.12	0	14.6	-6.79		
c1nc2c(c(C3CC3)n1)CCN(Cc1ccoc1)CC2	0.0846	19.2	-4.87	5.4	5.56	-0.798	6.59%	5.88	8.33	23.5	-3.03		
CNC(=O)[C@@]12CCO[C@@H]1CCN(Cc1scnc1C)C2	3.6	7.79	9.91	-13.5	-7.4	7.1	20.4%	5.25	5.29	6.41	-8.35		
CN(C)CC1CN(Cc2csc(C3CCCC3)n2)CCO1 (stereo not given)	-2.18	5.26	-6.29	9.69	6.63	0.36	7.02%	-33	8.37	16.1	4.62		
CN1N=C(C(=O)N(Cc2ccco2)C2CC2)CCC1=O	-3.94	0	7.53	0.679	1.46	-1.18	9.49%	4.75	4.25	5.2	8.43		
CCc1cnc(CN2CCC(N(C)Cc3noc(C4CC4)n3)C2)o1 (stereo not given)	-3.48	0		-1.21	-2.24	4.3	0.175%	5.76	0.98	-2.35	0.446		
CCn1ccnc1CNCC1CCCN1c1cccnn1 (stereo not given)	-4.44	2.67		5.47	0.803	0.444	1.78%	9.51	6.84	12.8	-8.32		
O=C(NCc1nn(-c2ccccc2)c2c1CCC2)N1CCSCC1	-6.8	-2.56		-13.1	12.7	-1.64	7.25%	15.5	2.39	13.2	-7.59		
Cc1nc(-c2ccc(C(=O)O)cc2)cc(C2CCN(C(C)C)C2)n1 (stereo not given)	-2.82	12		-4.91	-1.18	4.87	10.7%	8.94	5.29	15	-22.5		
COc1ccc2c(c1)OCC(CNC(=O)c1ccc(=O)n(C)c1)C2 (stereo not given)	-9.07	-2.7		20.7	5.72	17.8	12.5%	9.66	4.79	9.76	0.784	-5.95	
CCN1CCC2(CCC(=O)N2Cc2cccc(C)n2)CC1	-2.48	9.09		-0.0986	-0.188	0.457	2.49%	-13.7	7.73	15	-11.3		
CN(C)c1cc(CNC(=O)Nc2ccc(F)cc2)ccn1	2.4	17.9		-9.83	3.29	0.41	47.8% and 47.4% and 50.2%	6.94	7.18	25.3	-3.18		25.9% and 25.6%
Nc1nc(CCC(=O)N2CCOC(CC3CCCCC3)C2)cs1 (stereo not given)	-7.43	0		6.25	11.3	-2.45	3.25%	10.9	9.04	19.5	5.38	3.78	
Cn1cc(CN2C[C@@H]3COC[C@]3(CNC(=O)c3ccsc3)C2)cn1	-3	-1.3		16.9	-3.6	-5.26	9.27%	-6.13	-1.58	0	-2.4		
Cc1ncccc1NC(=O)C1=NOC2(CCN(Cc3nccs3)C2)C1 (stereo not given)	-7.98	-14.3		2.46	-0.682	4.45	17.7%	-6.55	6.84	15.4	5.53		
CCc1nnc2n1CCN(Cc1csc(-c3ccc(C)o3)n1)C2	-2.83	10.3		-4.26	7.42	1.23	36.4% and 37.5% and 36.1%	4.79	8.13	22.9	-6.08		6.53% and 0.633%
